The campaign covered roughly 5,500 compounds. About 2,000 (36%) were called active. About 18% were inconclusive and are not listed. No stated cut-off is given here; in the data, active means normalized growth mostly below about 0.91 (no sharp cut-off); inconclusive means no clear call, values can overlap the other calls; inactive means mostly above about 0.92. The list shows a part of the results.
Assay: chemical genetic growth profiling, strain panel (AID 1159580);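 further: tested at 20 µM; growth read once vehicle control cultures reached saturation at 30 °C; 1 = growth at the plate median or of vehicle wells; lower values mean less growth of the strain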
Conditions: growth OD

Measured: normalized growth

CN(C)[C@@H]1C(=O)C(C(N)=O)=C(O)[C@@]2(O)C(=O)C3=C(O)c4c(O)cccc4[C@@](C)(O)[C@H]3[C@H](O)[C@@H]12
inactive: S. cerevisiae deletion strains, locus YJR075W, strain HOC1, hits give low values 1.01 | S. cerevisiae deletion strains, locus YKL009W, strain mrt4, hits give low values 0.996 | S. cerevisiae deletion strains, locus YKL068W, hits give low values 0.997 | S. cerevisiae deletion strains, locus YKL085W, strain MDH1 (second series), hits give low values 0.999 | S. cerevisiae deletion strains, locus YKL085W, strain MDH1, hits give low values 0.999 | S. cerevisiae deletion strains, locus YKL160W, strain elf1, hits give low values 1.02 | S. cerevisiae deletion strains, locus YKL190W, strain CNB1, hits give low values 1.01 | S. cerevisiae deletion strains, locus YKR001C, strain vps1, hits give low values 0.989 | S. cerevisiae deletion strains, locus YKR026C, strain gcn3, hits give low values 1.01 | S. cerevisiae deletion strains, locus YKR091W, strain srl3, hits give low values 1.02 | S. cerevisiae deletion strains, locus YLL001W, strain dnm1, hits give low values 1.02 | S. cerevisiae deletion strains, locus YLL026W, hits give low values 1.03 | S. cerevisiae deletion strains, locus YLL041C, strain sdh2, hits give low values 1.02 | S. cerevisiae deletion strains, locus YLR027C, strain aat2, hits give low values 1.01 | S. cerevisiae deletion strains, locus YLR039C, strain RIC1, hits give low values 1.03 | S. cerevisiae deletion strains, locus YLR058C, strain SHM2, hits give low values 1 | S. cerevisiae deletion strains, locus YLR102C, strain apc9, hits give low values 0.995 | S. cerevisiae deletion strains, locus YLR113W, strain HOG1, hits give low values 0.995 | S. cerevisiae deletion strains, locus YLR221C, strain rsa3, hits give low values 1.01 | S. cerevisiae deletion strains, locus YLR258W, strain gsy2, hits give low values 1.01 | S. cerevisiae deletion strains, locus YLR262C, strain YPT6 (second series), hits give low values 0.997 | S. cerevisiae deletion strains, locus YLR262C, strain YPT6, hits give low values 1.02 | S. cerevisiae deletion strains, locus YLR268W, strain sec22, hits give low values 0.975 | S. cerevisiae deletion strains, locus YLR320W, strain mms22, hits give low values 1.01 | S. cerevisiae deletion strains, locus YLR330W, strain CHS5, hits give low values 1.01 | S. cerevisiae deletion strains, locus YLR342W, strain FKS1 (second series), hits give low values 0.976 | S. cerevisiae deletion strains, locus YLR342W, strain FKS1, hits give low values 1 | S. cerevisiae deletion strains, locus YLR357W, strain rsc2, hits give low values 1 | S. cerevisiae deletion strains, locus YLR370C, strain arc18, hits give low values 1.02 | S. cerevisiae deletion strains, locus YLR371W, strain rom2, hits give low values 1 | S. cerevisiae deletion strains, locus YLR384C, strain iki3, hits give low values 1.02 | S. cerevisiae deletion strains, locus YLR418C, strain cdc73, hits give low values 0.986 | S. cerevisiae deletion strains, locus YML016C, strain PPZ1, hits give low values 0.994 | S. cerevisiae deletion strains, locus YML032C, strain rad52, hits give low values 0.98 | S. cerevisiae deletion strains, locus YML120C, strain ndi1, hits give low values 1.01 | S. cerevisiae deletion strains, locus YML124C, strain tub3, hits give low values 1 | S. cerevisiae deletion strains, locus YMR058W, strain fet3, hits give low values 0.977 | S. cerevisiae deletion strains, locus YMR078C, strain ctf18, hits give low values 1 | S. cerevisiae deletion strains, locus YMR125W, strain sto1, hits give low values 1.01 | S. cerevisiae deletion strains, locus YMR129W, hits give low values 1.01 | S. cerevisiae deletion strains, locus YMR205C, strain PFK2, hits give low values 1.04 | S. cerevisiae deletion strains, locus YMR223W, strain ubp8, hits give low values 0.988 | S. cerevisiae deletion strains, locus YMR231W, strain pep5, hits give low values 1.02 | S. cerevisiae deletion strains, locus YMR307W, strain GAS1, hits give low values 0.994 | S. cerevisiae deletion strains, locus YNL067W, strain RPL9B, hits give low values 1.01 | S. cerevisiae deletion strains, locus YNL071W, strain lat1, hits give low values 1.02 | S. cerevisiae deletion strains, locus YNL128W, strain TEP1, hits give low values 1.01 | S. cerevisiae deletion strains, locus YNL153C, strain GIM3, hits give low values 0.998 | S. cerevisiae deletion strains, locus YNL183C, strain NPR1, hits give low values 0.95 | S. cerevisiae deletion strains, locus YNL209W, strain ssb2, hits give low values 1.01 | S. cerevisiae deletion strains, locus YNL233W, strain BNI4, hits give low values 1 | S. cerevisiae deletion strains, locus YNL248C, strain rpa49, hits give low values 0.966 | S. cerevisiae deletion strains, locus YNL250W, strain rad50, hits give low values 0.994 | S. cerevisiae deletion strains, locus YNL271C, strain bni1, hits give low values 0.984 | S. cerevisiae deletion strains, locus YNL298W, strain CLA4, hits give low values 0.968 | S. cerevisiae deletion strains, locus YNL307C, strain MCK1, hits give low values 1.01 | S. cerevisiae deletion strains, locus YNL322C, strain KRE1 (second series), hits give low values 1.01 | S. cerevisiae deletion strains, locus YNL322C, strain KRE1, hits give low values 1 | S. cerevisiae deletion strains, locus YNR049C, strain mso1, hits give low values 1.02 | S. cerevisiae deletion strains, locus YNR052C, strain pop2, hits give low values 0.995 | S. cerevisiae deletion strains, locus YOL006C, strain TOP1, hits give low values 1.03 | S. cerevisiae deletion strains, locus YOL012C, strain htz1 0.944 | S. cerevisiae deletion strains, locus YOL147C, strain pex11, hits give low values 0.991 | S. cerevisiae deletion strains, locus YOR001W, strain rrp6, hits give low values 1.04 | S. cerevisiae deletion strains, locus YOR061W, strain CKA2, hits give low values 1 | S. cerevisiae deletion strains, locus YOR069W, strain VPS5, hits give low values 1.01 | S. cerevisiae deletion strains, locus YOR070C, strain gyp1, hits give low values 1.01 | S. cerevisiae deletion strains, locus YOR080W, strain dia2, hits give low values 1.01 | S. cerevisiae deletion strains, locus YOR083W, strain WHI5, hits give low values 1.02 | S. cerevisiae deletion strains, locus YOR106W, strain vam3, hits give low values 1.02 | S. cerevisiae deletion strains, locus YOR136W, strain idh2, hits give low values 1.01 | S. cerevisiae deletion strains, locus YOR144C, strain elg1, hits give low values 0.996 | S. cerevisiae deletion strains, locus YOR184W, strain ser1, hits give low values 1 | S. cerevisiae deletion strains, locus YOR231W, strain MKK1, hits give low values 0.99 | S. cerevisiae deletion strains, locus YOR265W, strain rbl2, hits give low values 1.02 | S. cerevisiae deletion strains, locus YOR270C, strain vph1, hits give low values 1.04 | S. cerevisiae deletion strains, locus YOR290C, strain snf2, hits give low values 1 | S. cerevisiae deletion strains, locus YOR316C, strain cot1, hits give low values 1.01 | S. cerevisiae deletion strains, locus YPL051W, strain arl3, hits give low values 0.995 | S. cerevisiae deletion strains, locus YPL055C, strain LGE1, hits give low values 1.02 | S. cerevisiae deletion strains, locus YPL078C, strain atp4, hits give low values 1.03 | S. cerevisiae deletion strains, locus YPL106C, strain sse1, hits give low values 1.02 | S. cerevisiae deletion strains, locus YPL240C, strain hsp82, hits give low values 1.03 | S. cerevisiae deletion strains, locus YPL241C, strain CIN2, hits give low values 1 | S. cerevisiae deletion strains, locus YPL256C, strain CLN2, hits give low values 0.991 | S. cerevisiae deletion strains, locus YPR119W, strain clb2, hits give low values 1 | S. cerevisiae deletion strains, locus YPR141C, strain kar3, hits give low values 0.995 | S. cerevisiae deletion strains, locus YPR163C, strain tif3, hits give low values 1 | S. cerevisiae deletion strains, locus YPR167C, strain met16, hits give low values 1 | S. cerevisiae deletion strains, strain wtn01, hits give low values 0.985 | S. cerevisiae strains, strain wild type, hits give low values 1

Reference: PubChem BioAssay AID1159580 (chemical genetic matrix, 2015)
